Reference: PubChem BioAssay AID624364 (Broad Institute, 2012)
Results with a measured potency or affinity are listed apart. The source made the active and inactive calls.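 The calls were made as follows: active = compounds lowering ATP signal whose fitted half-maximal concentration is at most twice the top tested dose; inconclusive = flat fit with 30 to 70% loss, or bad fit; inactive = the rest.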

assay: A375 melanoma cell viability loss, dose response, counter-screen for MITF inhibitor project, CellTiter-Glo luminescence, dry powder, set 4 (AID 624364); settings: CellTiter-Glo ATP luminescence, 24 h; series mostly up to 35 µM

Compound	outcome
C=CCNC1=C(NCCCN2CCOCC2)C(=O)c2ccccc2C1=O	inactive
O=C(NC1=C(N2CCN(c3ccccc3)CC2)C(=O)c2ccccc2C1=O)c1ccccc1	inactive
COc1ccc(C2=C(NC(=O)c3ccc(OC)cc3-c3cccc(OC)c3)C(=O)c3ccccc3C2=O)cc1	inactive
C=CCNC1=C(NCC=C)C(=O)c2ccccc2C1=O	inactive
CN1CCN(C2=C(NS(=O)(=O)c3cccs3)C(=O)c3ccccc3C2=O)CC1	inactive
